From PubChem BioAssay (EPA / NIEHS)
Results filed as inconclusive are left out. The source made the active and inactive calls. How the source made its calls: active means hit-call score of the fitted dose curve at least 0.9, where 1 is the maximum; inconclusive means response in the unintended direction; inactive means score below 0.9.

These compounds were tested against Estrogen-related receptor gamma (Homo sapiens) (UniProt P62508) (assay: ATG_ERRg_TRANS: Attagene TRANS-FACTORIAL HepG2 Assay for human Estrogen-Related Receptor gamma (ERRg) (AID 2282977;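 further: hits increase reporter signal over DMSO so potencies reflect activators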)). Conditions: HepG2 Attagene TRANS reporter, ERRg transactivation.
Sequence of Estrogen-related receptor gamma (Homo sapiens) (P62508 whole entry, looked up): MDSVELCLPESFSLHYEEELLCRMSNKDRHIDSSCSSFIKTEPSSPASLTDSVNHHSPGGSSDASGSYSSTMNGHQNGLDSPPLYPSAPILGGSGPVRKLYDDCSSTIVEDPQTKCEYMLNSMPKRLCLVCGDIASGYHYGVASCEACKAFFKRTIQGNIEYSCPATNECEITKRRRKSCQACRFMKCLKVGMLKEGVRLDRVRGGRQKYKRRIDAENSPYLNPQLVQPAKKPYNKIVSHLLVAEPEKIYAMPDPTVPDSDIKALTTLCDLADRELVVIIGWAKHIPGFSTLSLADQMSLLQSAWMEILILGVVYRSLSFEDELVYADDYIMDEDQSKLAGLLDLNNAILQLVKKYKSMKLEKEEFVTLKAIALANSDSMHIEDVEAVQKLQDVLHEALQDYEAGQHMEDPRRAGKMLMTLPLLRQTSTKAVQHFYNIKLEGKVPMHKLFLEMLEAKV
Experimental: ATG_TRANS is a cell-based, multiplexed-readout assay that uses HepG2, a human liver cell line, with measurements taken at 24 hours after chemical dosing in a 24-well plate.ATG_ERRg_TRANS is one of 30 assay component(s) measured or calculated from the ATG_TRANS assay. It is designed to make measurements of mRNA induction, a form of inducible reporter, as detected with fluorescence intensity signals by Reverse transcription polymerase chain reaction (RT-PCR) and Capillary electrophoresis technology.Data from the assay component ATG_ERRg_TRANS was analyzed into 1 assay endpoint. This assay endpoint, ATG_ERRg_TRANS, was analyzed in the positive analysis fitting direction relative to DMSO as the negative control and baseline of activity. Using a type of inducible reporter, measures of mRNA for gain-of-signal activity can be used to understand the reporter gene at the transcription factor-level as they relate to the gene ESRRG. Furthermore, this assay endpoint can be referred to as a primary readout, because this assay has produced multiple assay endpoints where this one serves a reporter gene function. To generalize the intended target to other relatable targets, this assay endpoint is annotated to the nuclear receptor intended target family, where the subfamily is steroidal.
Human liver HepG2 cells are transiently transfected with multiple reporter transcription units (MRTUs) in 6-well plates using FuGene 6 reagent (Roche; 3 ml FuGene/1 mg DNA). The MRTU constructs are regulated by a cis-regulating element (promoter). […] A major difference between the CIS and TRANS system is that in CIS activities of endogenous TFs are measured, whereas the TRANS assay evaluates changes in activities of exogenous, chimeric NR-Gal4 proteins. […] At the end of 24 hour incubation, total RNA was isolated using TriZol reagent (Invitrogen). The isolated RNA is then reverse-transcribed using oligo(dT) primer and Mo-MLV reverse transcriptase (Invitrogen) with DNAse I (Ambion) treatment for 30 min. The one-tenth of the produced cDNA was amplified by PCR using Taq DNA polymerase (Invitrogen) and two reporter sequence-specific primers. The PCR products were fluorescently labeled by primer extension with 6-arboxyfluorescein (6-FAM) 5'-labeled reporter sequence-specific primer (2 min at 95 C, 20 s at 68 C and 10 min at 72 C) and these products were digested with 5U of HpaI (New England Biolabs) for 2h at 37 C. The fragments were purified using Qiaquick PCR columns (Qiagen), analyzed on an ABI 3130xL genetic analyzer (Applied Biosystems) with peak positions identified by using a set of X-rhodamine (ROX)-labeled MapMarker1000 molecular weight standards (BioVentures). The raw capillary electrophoresis data was processed using Attagraph software (Attagene).
With O=C(Nc1ccccc1)Nc1cnns1 the outcome was “inactive”. In the case of Cc1cc(C)nc(NC(=O)NS(=O)(=O)c2ccccc2C(=O)OC2COC2)n1, the outcome is reported as “inactive”. For C[C@H]1[C@H](c2ccc(Cl)cc2)SC(=O)N1C(=O)NC1CCCCC1, the outcome was “inactive”. With CCC(C)(NC(=O)c1cc(Cl)c(C)c(Cl)c1)C(=O)CCl (stereo unspecified) the outcome was “inactive”. In the case of CCS(=O)(=O)c1cccnc1S(=O)(=O)NC(=O)Nc1nc(OC)cc(OC)n1, the outcome is reported as “inactive”. CCC(C)(C)C(=O)OC1=C(c2ccc(Cl)cc2Cl)C(=O)OC12CCCCC2 was tested, and the outcome was “inactive”. For O=C(NC(=O)c1c(F)cccc1F)Nc1ccc(OC(F)(F)C(F)OC(F)(F)F)c(Cl)c1 (stereo unspecified), the outcome was “inactive”. In the case of CCOCN(C(=O)CCl)c1c(C)cccc1CC, the outcome is reported as “inactive”. With Oc1cc(Cl)ccc1Oc1ccc(Cl)cc1Cl the outcome was “inactive”. With ClC1C(Cl)C(Cl)C(Cl)C(Cl)C1Cl (stereo unspecified) the outcome was “inactive”. OCCOc1ccccc1 was tested, and the outcome was “inactive”. In the case of CCc1ccc(C(=O)NN(C(=O)c2cc(C)cc(C)c2)C(C)(C)C)cc1, the outcome is reported as “inactive”. CC(C)N(C(=O)COc1nnc(C(F)(F)F)s1)c1ccc(F)cc1 was tested, and the outcome was “inactive”. With CC(C)OC(=O)Nc1cccc(Cl)c1 the outcome was “inactive”. In the case of CC1(C)C(C=C(Cl)Cl)C1C(=O)OC(C#N)c1ccc(F)c(Oc2ccccc2)c1 (stereo unspecified), the outcome is reported as “inactive”. CCN(CC)C(=O)SCc1ccc(Cl)cc1 was tested, and the outcome was “inactive”. For CC(C)(C)C(O)/C(=C\c1ccc(Cl)cc1Cl)n1cncn1 (stereo unspecified), the outcome was “inactive”. In the case of CCOc1nc(NC)nc(NC(=O)NS(=O)(=O)c2ccccc2C(=O)OC)n1, the outcome is reported as “inactive”. COC(=O)c1ccccc1CS(=O)(=O)NC(=O)Nc1nc(OC)cc(OC)n1 was tested, and the outcome was “inactive”. O=S(=O)(O)C(F)(F)C(F)(F)C(F)(F)C(F)(F)C(F)(F)C(F)(F)C(F)(F)C(F)(F)F was tested, and the outcome was “inactive”. For CCCN(CCOc1c(Cl)cc(Cl)cc1Cl)C(=O)n1ccnc1, the outcome was “inactive”.
